# Measured values reported in PubChem BioAssay.
# The source made the active and inactive calls.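 Rule for the calls, unless noted: active = compound that reduces growth-factor-driven endothelial tube area in a mixed cell culture, no cutoff stated; inactive = the rest.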
# What was measured:
# [1] = Wnt pathway potentiators raising nuclear beta-catenin – imaging, WNT3A-conditioned medium, mouse C2C12, NPC library, primary screen (AID 1117326; in the data active = nuclear beta-catenin stimulation mostly above about 4.2%, no sharp cut-off; inactive = mostly below about 10%; note: reference of the scale not given here); conditions: stronger effect = higher value
# [2] = stimulators of insulin release from INS-1E, primary screen, cell-based, 5 mM glucose, NPC library (AID 1117329;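 active = compound raises insulin release from rat beta cells at 5 mM glucose, no numeric limit stated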; note: reference of the scale not given here); conditions: rat INS-1E insulin secretion, at 10 µM, stronger effect = higher value
# [3] = growth inhibition of GSK3B-pretreated HCT116 cells – cell-based, CellTiter-Glo, 0.2 to 20 µM (AID 1117336;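 active = compounds lowering colon cancer cell viability after pretreatment blocking the GSK3B kinase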); conditions: HCT116 viability after GSK3B inhibitor, at 20 µM, stronger effect = higher value
# [4] = inhibition of endothelial tube formation, primary screen, imaging, VEGF stimulated, CD31 staining, tube area, NPC library (AID 1117340); conditions: VEGF-stimulated ADSC/ECFC co-culture, at 10 µM, stronger effect = higher value
# [5] = GLP1 release stimulators, primary, NCI-H716, NPC library (AID 1117341;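 active = compound raises GLP1 secretion from the human gut endocrine cells, with no numeric limit stated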; note: reference of the scale not given here); conditions: NCI-H716 cells, at 10 µM, stronger effect = higher value
# [6] = HCT116 colon cancer cell growth inhibition, primary screen, CellTiter-Glo luminescence, NPC library (AID 1117342;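 active = compounds that lower survival of HCT116 colon cancer cells in the luminescence readout, no numeric limit stated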); conditions: at 20 µM (top of the series)
# [7] = reduced SW480 viability measured with CellTiter-Glo, NPC library, primary (AID 1117343;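 active = compounds that lower viability of the colon cancer cells in the luminescence readout, with no numeric limit stated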); conditions: CellTiter-Glo luminescence; at 20 µM (top of the series)
# [8] = NPC library primary testing for decreased DLD-1 cell viability via CellTiter-Glo (AID 1117346;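 active = compounds that lower survival of DLD-1 colon cancer cells in the luminescence readout, no cutoff given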); conditions: DLD-1 viability, CellTiter-Glo luminescence; at 20 µM (top of the series)
# [9] = molecular target: 6-phosphogluconate dehydrogenase, decarboxylating (Homo sapiens) (UniProt P52209); test: inhibition of human phosphogluconate dehydrogenase – biochemical, recombinant enzyme, NADPH absorbance, primary screen (AID 1159550;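 active = at least 20% inhibition of 6-phosphogluconate dehydrogenase activity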); conditions: recombinant 6PGD, NADPH absorbance 341 nm; at 10 µM; stronger effect = higher value
# Chain of 6-phosphogluconate dehydrogenase, decarboxylating (Homo sapiens) (P52209 whole entry, looked up): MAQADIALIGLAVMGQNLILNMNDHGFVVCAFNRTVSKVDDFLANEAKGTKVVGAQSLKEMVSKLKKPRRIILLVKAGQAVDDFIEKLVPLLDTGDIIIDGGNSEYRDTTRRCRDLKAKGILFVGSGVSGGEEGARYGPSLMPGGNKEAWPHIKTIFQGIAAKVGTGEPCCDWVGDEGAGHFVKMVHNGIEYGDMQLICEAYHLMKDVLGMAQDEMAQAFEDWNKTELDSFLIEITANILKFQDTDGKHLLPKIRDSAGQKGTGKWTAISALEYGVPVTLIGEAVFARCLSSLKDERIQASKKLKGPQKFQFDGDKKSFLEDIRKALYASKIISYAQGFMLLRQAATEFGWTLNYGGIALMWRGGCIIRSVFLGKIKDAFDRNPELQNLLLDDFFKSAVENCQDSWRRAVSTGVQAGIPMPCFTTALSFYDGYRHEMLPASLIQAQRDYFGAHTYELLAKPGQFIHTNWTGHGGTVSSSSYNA
SMILES,nuclear beta-catenin stimulation ([1]; at 10 µM),"nuclear beta-catenin stimulation ([1]; stimulation, at 2 µM) [%]",insulin secretion stimulation [2],viability decrease [3],tube area decrease [4],GLP1 secretion stimulation [5],inhibition of viability [6],viability decrease (inhibition) [7],viability decrease (inhibition) [8],inhibition [9]
CN1[C@@H]2CC[C@H]1CC(OC(=O)C(O)c1ccccc1)C2 (stereo not given in full),-0.1% (inactive),-2.6,3.1% (inactive),15% (inactive),-13.1% (inactive),1% (inactive),28% (inactive),22.2% (inactive),-0.2% (inactive),-3.32% (inactive)
O=c1[nH]cnc2nc[nH]c12,-0.2% (inactive),1.5,0.7% (inactive),-11% (inactive),-3.2% (inactive),0.7% (inactive),-26.8% (inactive),-73% (inactive),-26.4% (inactive),4.21% (inactive)
Nc1ccc(C(=O)O)c(O)c1,0.9% (inactive),1.5,0.1% (inactive),-46.6% (inactive),15.9% (inactive),-6% (inactive),-12.6% (inactive),12.5% (inactive),-27.1% (inactive),6.71% (inactive)
CC(=O)Nc1cccc(O)c1,-0.7% (inactive),2.5,1.1% (inactive),-1.55% (inactive),-19.6% (inactive),-0.3% (inactive),-14.5% (inactive),32.8% (inactive),4.35% (inactive),11.9% (inactive)
C1CCC(C(CC2CCCCN2)C2CCCCC2)CC1 (stereo not given),22.1% (inactive),1.1,7.6% (inactive),101% (active),9.8% (inactive),4.9% (inactive),100% (active),120% (active),103% (active),12.3% (inactive)
CN1C(C(=O)Nc2ccccn2)=C(O)c2sccc2S1(=O)=O,0.8% (inactive),1,1.6% (inactive),-17.8% (inactive),2.6% (inactive),0.4% (inactive),8.2% (inactive),13.4% (inactive),-0.2% (inactive),-2.82% (inactive)
CC(=O)OCC(=O)[C@@]1(O)[C@H](OC(C)=O)C[C@H]2[C@@H]3CCC4=CC(=O)C=C[C@]4(C)[C@@]3(F)[C@@H](O)C[C@@]21C,0.9% (inactive),1.1,2.1% (inactive),-9% (inactive),-8.6% (inactive),2.4% (inactive),-8.2% (inactive),18.4% (inactive),-14.1% (inactive),14.6% (inactive)
CC(=O)OCC(=O)[C@H]1CC[C@H]2[C@@H]3CCC4=CC(=O)CC[C@]4(C)[C@H]3CC[C@]12C,-1.4% (inactive),-0.5,0.3% (inactive),0.8% (inactive),-2.5% (inactive),-0.6% (inactive),34.5% (inactive),1.2% (inactive),-9.6% (inactive),2.51% (inactive)
O=c1cc(CO)occ1O,2.6% (inactive),0.4,-1.3% (inactive),-8.3% (inactive),-7.1% (inactive),1.9% (inactive),-7% (inactive),38.7% (inactive),10.8% (inactive),6.93% (inactive)
CC(=O)Oc1cccc2c1C(=O)c1c(OC(C)=O)cc(C(=O)O)cc1C2=O,3.2% (inactive),3.4,1.8% (inactive),106% (active),6.3% (active),-2% (inactive),100% (active),59.1% (active),64.3% (active),-1.78% (inactive)
Cc1ccc(C(=O)c2ccc(CC(=O)O)n2C)cc1,5.9% (inactive),3.5,0.4% (inactive),-13.7% (inactive),-2.5% (inactive),3.1% (inactive),-3.2% (inactive),-14.3% (inactive),4.3% (inactive),9.71% (inactive)
CC(=O)O[C@]1(C(C)=O)CC[C@H]2[C@@H]3C=C(Cl)C4=CC(=O)CC[C@]4(C)[C@H]3CC[C@@]21C,1.1% (inactive),-0.3,0% (inactive),56.2% (active),22.4% (inactive),1.3% (inactive),52.6% (active),57.1% (active),7.1% (inactive),-12% (inactive)
Cc1ccc(C(C)C)cc2c(C)ccc1-2,-1.2% (inactive),0.2,-0.7% (inactive),-28.6% (inactive),15.5% (inactive),-6.3% (inactive),5.77% (inactive),-9.4% (inactive),-6.8% (inactive),-19.1% (inactive)
COc1cc(OC)cc(OC)c1,1.2% (inactive),-0.8,2.1% (inactive),-6.5% (inactive),7.3% (inactive),-0.4% (inactive),-3.13% (inactive),-10.2% (inactive),-8.5% (inactive),14.4% (inactive)
Cc1ccccc1OCC(O)CO (stereo not given),0.8% (inactive),2.4,-1.2% (inactive),-10.2% (inactive),-4.1% (inactive),-0.8% (inactive),-20.4% (inactive),0.7% (inactive),-25.4% (inactive),7.3% (inactive)
CCCCOc1cc(C(=O)NCCN(CC)CC)c2ccccc2n1,5.7% (inactive),1.8,1.6% (inactive),-47.5% (inactive),3.5% (inactive),7.7% (inactive),45.3% (inactive),49.2% (inactive),29.5% (inactive),-0.88% (inactive)
CCN(CC)C(=O)N1CCN(C)CC1,-0.1% (inactive),0.2,-1.8% (inactive),-3.6% (inactive),-3.8% (inactive),4.4% (inactive),5.3% (inactive),53.1% (active),-2.05% (inactive),10.8% (inactive)
CCOC(=O)[C@H](CCc1ccccc1)N[C@@H](C)C(=O)N1CCC[C@H]1C(=O)O,4.4% (inactive),1.5,0.7% (inactive),1.3% (inactive),-1.3% (inactive),19.8% (inactive),-3.77% (inactive),12.5% (inactive),3.4% (inactive),-2.48% (inactive)
CC1CCc2cc(F)cc3c(=O)c(C(=O)O)cn1c23 (stereo not given),3.1% (inactive),-1.1,1.1% (inactive),-105% (inactive),3.3% (inactive),-1.9% (inactive),19.6% (inactive),51.1% (active),-6.7% (inactive),2.78% (inactive)
NCC1CCC(C(=O)O)CC1 (stereo not given),0.7% (inactive),0.5,-1.6% (inactive),-8.4% (inactive),25.3% (inactive),0.1% (inactive),-10.3% (inactive),2.1% (inactive),-6% (inactive),7.43% (inactive)
Cc1cc(NC(=O)C2=C(O)c3ccccc3S(=O)(=O)N2C)no1,4% (inactive),1.7,-1.3% (inactive),-24.5% (inactive),14.8% (inactive),-2.4% (inactive),4.6% (inactive),-6% (inactive),-7.2% (inactive),0.485% (inactive)
CCCCOc1ccc(C(=O)CCN2CCCCC2)cc1,1.2% (inactive),-0.2,2.3% (inactive),55.8% (active),12.5% (inactive),-0.1% (inactive),59.9% (active),59.5% (active),31.3% (inactive),9.17% (inactive)
CC1(C)S[C@@H]2[C@H](NC(=O)[C@H](N)c3ccccc3)C(=O)N2[C@H]1C(=O)O,-0.1% (inactive),-0.4,-0.2% (inactive),-19% (inactive),16.3% (inactive),1.2% (inactive),-2.8% (inactive),-8.7% (inactive),-9.6% (inactive),9.14% (inactive)
CC1=CC(=O)c2ccccc2C1=O,25% (inactive),0.1,-1.3% (inactive),72.6% (active),26.3% (inactive),-6% (inactive),37.5% (inactive),122% (active),103% (active),12.5% (inactive)
C[C@@H]1C[C@H]2[C@@H]3CCC4=CC(=O)C=C[C@]4(C)[C@@]3(F)[C@@H](O)C[C@]2(C)[C@@]1(O)C(=O)COP(=O)(O)O,1.2% (inactive),0.8,-6.4% (inactive),-4.3% (inactive),0.7% (inactive),-2.2% (inactive),2.57% (inactive),24.1% (inactive),-4.8% (inactive),-4.39% (inactive)
CC/C(=C(/CC)c1ccc(O)cc1)c1ccc(O)cc1,21.1% (inactive),-0.2,0.8% (inactive),90.8% (active),20.8% (inactive),16.6% (inactive),94.3% (active),97.7% (active),98.4% (active),8.9% (inactive)
CC1=NN(c2ccccc2)C(=O)C1,0.5% (inactive),0.8,-2.2% (inactive),10.2% (inactive),6.7% (inactive),3.5% (inactive),2.1% (inactive),33.2% (inactive),12.2% (inactive),13.6% (inactive)
COC(=O)Nc1nc2ccc(Sc3ccccc3)cc2[nH]1,56.8% (active),33.5,1.1% (inactive),48% (active),103% (active),48.3% (active),94.4% (active),81.8% (active),45.8% (active),10.3% (inactive)
Cc1cc(C2CCCCC2)n(O)c(=O)c1,64.4% (active),14.3,0.4% (inactive),49.9% (active),109% (active),-3.2% (inactive),75.1% (active),108% (active),90.8% (active),1.68% (inactive)
CC1=C(C(=O)O)N2C(=O)[C@@H](NC(=O)[C@H](N)C3=CCC=CC3)[C@H]2SC1,-1.1% (inactive),-2.4,0.35% (inactive),47.6% (inactive),0.9% (inactive),1.6% (inactive),44% (inactive),34.9% (inactive),16.5% (inactive),12.9% (inactive)
